TIM10 inh – growth inhibitors of isogenic TIM10 control yeast, primary screen, counter-screen for tim10-1 yeast inhibitor project, luminescence, uHTS; S. cerevisiae TIM10 strain growth, BacTiter-Glo luminescence, 24 h; inhibition, % at 10 µM; 330,000 tested, 1.4% active; AID 463195, 2010;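 active = inhibition of 40% or more at the single tested concentration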;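 also: wild-type TIM10 isogenic control strain grown at permissive 25 °C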
tim23-1 inh – growth inhibitors of tim23-1 mutant yeast, primary screen, luminescence, uHTS | 330,000 tested, 1.3% active | S. cerevisiae tim23-1 growth, BacTiter-Glo luminescence, 24 h | AID 463212, 2010 | inhibition, % at 20 µM;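 active = growth inhibition of the mutant yeast at or above 50%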;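 also: temperature-sensitive mutant grown at 25 °C; plate controls were DMSO-treated mutant yeast for no effect and medium wells lacking yeast for full effect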
ATG4B inhibitor – ATG4B protease inhibitors, primary screen, biochemical, fluorescence, uHTS; inhibition, % at 8.33 µM; Cysteine protease ATG4B (Homo sapiens), Q9Y4P1; 340,000 tested, 0.51% active; AID 504462, 2011; ATG4B cleavage of LC3-PLA2, NBD-HPC fluorescence, 1 h; in the data active = inhibition above about 40%
Target sequence (Q9Y4P1 whole entry, looked up): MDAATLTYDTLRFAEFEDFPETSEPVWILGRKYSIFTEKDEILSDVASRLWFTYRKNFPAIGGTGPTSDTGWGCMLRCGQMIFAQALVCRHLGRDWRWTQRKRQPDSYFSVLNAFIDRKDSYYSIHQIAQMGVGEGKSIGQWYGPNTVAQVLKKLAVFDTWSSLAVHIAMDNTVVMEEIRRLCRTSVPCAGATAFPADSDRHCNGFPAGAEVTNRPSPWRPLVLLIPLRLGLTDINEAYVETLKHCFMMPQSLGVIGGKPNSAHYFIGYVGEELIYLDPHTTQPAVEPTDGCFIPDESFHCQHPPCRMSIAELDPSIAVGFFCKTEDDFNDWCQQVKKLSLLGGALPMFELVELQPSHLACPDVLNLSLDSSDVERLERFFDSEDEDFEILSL
PfHsp90 yeast 2 – growth inhibition of PfHsp90-expressing yeast, primary screen, antimalarial PfHsp90 inhibitor project, S. cerevisiae, BacTiter-Glo luminescence, single point, set 2 | BacTiter-Glo ATP, 48 h; yeast lacking PDR1 and PDR3 efflux regulators | inhibition, % at 9.4 µM | 310,000 tested, 0.32% active;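 active = every replicate shows inhibition above about 80%, whatever the replicate mean, limit read from the data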;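 also: 0% = DMSO neutral controls and 100% = 20 µM radicicol positive controls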
SKKanGAS inh – S. pyogenes SKKanGAS growth inhibitors in kanamycin, primary screen, streptokinase expression inhibitor project, SKKanGAS strain, BacTiter-Glo luminescence; 300,000 tested, 1.3% active; inhibition, % at 7.5 µM; 6 h;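 active = mean replicate score, as percent of positive control median, at least 50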;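 also: strain carries kanamycin resistance gene driven by streptokinase promoter and grows in 40 µg/ml kanamycin; loss of luminescence reflects streptokinase promoter inhibition or plain growth inhibition; 0% = median of DMSO wells and 100% = positive control at its reference dose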
tim10-1 inh – growth inhibitors of tim10-1 mutant yeast, primary screen, luminescence, uHTS | S. cerevisiae tim10-1 ts strain growth, BacTiter-Glo, 24 h | inhibition, % at 20 µM | 330,000 tested, 2.2% active;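 active = inhibition of at least 40%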;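 also: mutant grown at 25 °C; 0% = DMSO wells with yeast and 100% = wells holding no yeast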
tim10-1 conf – growth inhibitors of tim10-1 mutant yeast, confirmation, single concentration, luminescence, S. cerevisiae | S. cerevisiae tim10-1 ts strain growth, BacTiter-Glo, 24 h | shares compounds with tim10-1 inh | inhibition, % at 20 µM | 7,400 tested, 56% active;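 active = inhibition of yeast growth at or above a set limit in either of two repeat tests at 20 µM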;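 also: tim10-1 mutant grown at permissive 25 °C to find synthetic lethal compounds; 0% = DMSO yeast wells and 100% = medium wells without yeast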
* hit, by the source's call; ? = inconclusive; / = no result given. The list is not random: actives were taken first. Their share in the collection is about 4.7%.

SMILES	TIM10 inh	tim23-1 inh	ATG4B inhibitor	PfHsp90 yeast 2	SKKanGAS inh	tim10-1 inh	tim10-1 conf
CC(/C=N/n1c(-c2cc(C)[nH]n2)n[nH]c1=S)=C\c1ccccc1	8	31	-8	15	11	39	/
COc1nsnc1NS(=O)(=O)c1ccc(NC(=S)NC(=O)c2ccncc2)cc1	4	5	-3	14	-1	-15	/
CC(C)Oc1ccc2c(=O)c(-c3ccccc3)coc2c1	-5	26	6	7	-5	11	/
O=C(Nc1ccc(N2CCN(C(=O)c3cccs3)CC2)cc1)c1cccc(F)c1	32	34	-13	16	-3	48*	33*
Cc1coc(C)c1C(=O)CC1(O)C(=O)N(CCc2ccccc2)c2ccccc21 (stereo not given)	4	27	12	/	6	44*	34*
COC(=O)C(Cc1ccc(OC(=O)c2ccc(C(F)(F)F)cc2)cc1)N1Cc2ccccc2C1=O (stereo not given)	-3	12	3	-36	10	12	/
COc1ccc(-c2cc(C(F)F)n3ncc(C(=O)N4CCc5ccccc5C4)c3n2)cc1	14	33	0	6	21	41*	9
CCOC(CCn1c(SCc2ccc([N+](=O)[O-])cc2)nc2ccccc2c1=O)OCC	2	2	16	15	23	1	/
C=CCOC(=O)C(C#N)c1nc2ccccc2nc1N1CCN(Cc2ccc3c(c2)OCO3)CC1 (stereo not given)	23	42	20	-35	13	41*	26
CCCCn1c(/N=C/c2c[nH]c3ccccc23)nc2ccccc21	2	33	-14	18	0	41*	22
CC(=O)Nc1sc2c(c1C(c1ccc(F)cc1)N1CCOCC1)CCCC2 (stereo not given)	37	33	-6	4	2	34	/
CC(=O)Nc1nc2ccccc2n1Cc1ccccc1Cl	16	27	-9	-28	52*	46*	22
Nc1nc(-c2ccc3ccccc3c2)cs1	35	50	-6	-3	-6	43*	10
CCc1nnc(NC(=O)C2CCCN(c3nc4ccccc4s3)C2)s1 (stereo not given)	25	16	4	12	6	7	/
Cc1cc(-c2ccc(C)c(S(=O)(=O)N3CCN(c4ccc([N+](=O)[O-])cc4)CC3)c2)on1	3	15	-2	17	42	22	/
COc1cccc(C(=O)N2N=C(c3cccc(OC)c3)CC2(O)C(F)(F)F)c1 (stereo not given)	21	35	-10	14	-7	40*	-23
CCOc1ccc(S(=O)(=O)N2CCN(CC(O)COc3cccc([N+](=O)[O-])c3)CC2)cc1 (stereo not given)	28	19	-1	-1	-4	44*	8
CCOC(=O)/C(C#N)=C\c1cn(C)c2ccccc12	22	20	-9	11	5	41*	15
COc1ccccc1Nc1ccc([N+](=O)[O-])cn1	18	6	13	-21	-3	10	/
O=C(COc1ccccc1)Nc1sc2c(c1C(=O)NCc1cccnc1)CCCC2	-8	-19	13	1	1	3	/
COC(=O)c1cc(C(=O)Nc2nc3ccccc3[nH]2)cc([N+](=O)[O-])c1	-8	-8	3	-10	63*	-21	/
CCn1c(SCc2c(Cl)cccc2Cl)nc2nc3c(cc2c1=O)CCCC3	17	14	0	-4	26	29	/
CCCOc1cccc(NC(=O)c2c(-c3ccccc3)noc2C)c1	18	23	-20	-37	-6	41*	25
COc1cc(C(c2c(C)[nH][nH]c2=O)c2c(C)[nH][nH]c2=O)ccc1OCc1ccc([N+](=O)[O-])cc1	26	21	-9	/	-18	57*	51*
NC(=O)C1CCN(C2CC(=O)N(c3ccc(F)c(Cl)c3)C2=O)CC1 (stereo not given)	35	45	0	104*	4	53*	50*
SMILES	TIM10 inh	tim23-1 inh	ATG4B inhibitor	PfHsp90 yeast 2	SKKanGAS inh	tim10-1 inh	tim10-1 conf
C(=C\c1ccccc1)/CSc1nnc(-c2ccncc2)n1Cc1ccco1	27	33	-5	17	-2	13	/
COc1ccc(-c2cc(C(=O)Nc3ccccc3N3CCOCC3)c3ccccc3n2)cc1OC	30	14	-10	-20	18	42*	25
COc1ccc(C2CC(c3ccc4ccccc4c3)=NN2C(=O)CN2CCC(C(N)=O)CC2)cc1 (stereo not given)	7	31	-11	/	14	-3	/
CC(C)N1CCc2c(sc(NC(=O)c3ccc(S(=O)(=O)N4CCOCC4)cc3)c2C(N)=O)C1	-7	2	-2	13	0	-7	/
COc1ccc(OCc2cc(C(=O)N3CCCCCCC3)no2)c(Cl)c1	7	20	13	-4	2	17	/
COc1cc(C2C=C(Nc3ccccc3)C(=O)N2c2ccccc2)ccc1O (stereo not given)	19	21	1	14	-1	42*	11
CCCn1nc([N+](=O)[O-])c(C(C#N)c2nc3ccccc3o2)c(Cl)c1=O (stereo not given)	30	42	84*	3	10	48*	36*
Cc1c(C(=O)OC2CCCCC2)sc2nc[nH]c(=O)c12	20	23	-16	-24	6	40*	13
COC(=O)C1=CN(Cc2ccccc2)C=C(C(=O)OC)C1c1ccc(O)c(OC)c1	19	28	1	6	0	39	/
CC1=C/C(=C(\c2cc(C)c(O)c(Br)c2)c2ccccc2S(=O)(=O)O)C=C(Br)C1=O	33	46	4	68	24	46*	44*
CCS(=O)(=O)N1CCC2(CC1)OCCN2S(=O)(=O)c1ccc(OC)cc1	-2	5	4	22	2	-8	/
COc1ccc(Cl)cc1NC(=O)C1CCCN(c2ncnc3c2nc2n3CCCCC2)C1 (stereo not given)	24	36	-1	30	14	56*	23
COc1ccc(-c2cc3nc(C)cc(-c4ccc(OC)cc4)n3n2)cc1	15	18	-6	-7	5	19	/
O=C(c1cc2cc(F)ccc2[nH]1)N1CCN(Cc2ccc3c(c2)OCO3)CC1	20	30	-8	-6	11	44*	-18
CCCn1c(CCC(=O)O)nc2cc(S(=O)(=O)N(CC)CC)ccc21	-7	1	-1	-24	-1	3	/
Cc1ccc(NC(=O)c2cncc(Br)c2)c([N+](=O)[O-])c1	-9	9	3	-3	1	10	/
Cc1cc(C)c(COc2ccc(/C=N/n3c(C)n[nH]c3=S)cc2)c(C)c1	14	39	0	-8	?	41*	11
CN(C)CC/C=C1/c2cc(F)ccc2Sc2ccc(Cl)cc21	21	4	27	-19	1	15	/
CCc1ccc(OCC2c3cc(OC)c(OC)cc3CCN2C(=S)NC)cc1 (stereo not given)	14	25	-21	4	2	48*	-15

Source: PubChem (several laboratories)
